The text below walks through data of PubChem BioAssay AID1851 (National Center for Advancing Translational Sciences (NCATS), 2009).

For orientation: AC50 means the concentration giving half of the maximal activity seen.

The campaign covered roughly 16,000 compounds. About 5,100 (32%) were called active. Inconclusive results (about 25%) are left out. Some of the results follow. Values without a mark were called inactive. Calls come from the whole dose curve; as a rule, active = well fitted curve in the direction sought with a large enough effect; inconclusive = small, poorly fitted or top-dose-only effect, or effect the other way; inactive = no such curve, though single readings can be large or run the other way.
% is set by controls: 0 for no effect and ±100 for the full control effect.

Chain of Cytochrome P450 3A4 (Homo sapiens) (P08684 whole entry, looked up): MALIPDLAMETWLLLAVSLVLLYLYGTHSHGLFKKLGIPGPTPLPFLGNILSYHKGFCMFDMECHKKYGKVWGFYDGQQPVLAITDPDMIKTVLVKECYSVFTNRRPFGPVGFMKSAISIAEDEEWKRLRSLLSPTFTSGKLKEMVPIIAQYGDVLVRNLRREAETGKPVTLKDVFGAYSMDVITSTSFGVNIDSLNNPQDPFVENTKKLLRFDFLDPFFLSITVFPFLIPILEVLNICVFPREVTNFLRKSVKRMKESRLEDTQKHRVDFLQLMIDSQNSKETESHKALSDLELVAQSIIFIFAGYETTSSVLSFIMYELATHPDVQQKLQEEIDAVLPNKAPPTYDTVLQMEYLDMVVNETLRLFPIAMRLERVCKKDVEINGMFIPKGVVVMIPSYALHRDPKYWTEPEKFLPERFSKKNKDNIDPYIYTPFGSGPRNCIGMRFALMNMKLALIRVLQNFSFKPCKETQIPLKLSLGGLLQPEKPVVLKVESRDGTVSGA

This experiment addresses Cytochrome P450 3A4 (Homo sapiens) (UniProt P08684). The experiment in a line: Cytochrome panel assay with activity outcomes. Particulars: recombinant CYP, pro-luciferin dealkylation, luminescence, p450-cyp3a4; series mostly up to 57.1 µM; activity, negative = inhibition: at the top concentration.
As to `CCOC(=O)c1c(-c2ccc(C)cc2)csc1NC(=O)C1CC=CCC1C(=O)O` (centres undefined), the activity, negative = inhibition was -2.99% [at 2.29 µM].

On to `Cc1cccc(OC(=O)CN2C(=O)C3C4CCC(C4)C3C2=O)c1C` (centres undefined), for which the AC50 is 14.1 µM (active).

For the compound `O=C1C=C(NCC2CCCO2)C2(CCCCC2)O1` (centres undefined), the “activity, negative = inhibition” value was -10.6%.

For the compound `O=S(=O)(O)c1ccc2cc(N=Nc3cc(S(=O)(=O)O)c4cccnc4c3O)ccc2c1`, the activity, negative = inhibition is -6.99% [at 11.4 µM].

As to `CCc1ccc2[nH]c(O)c(N=Nc3nc(-c4ccccc4)cs3)c2c1`, the activity, negative = inhibition is -16.3% [at 2.29 µM].

Consider `CCn1c(SCc2ccc(Cl)cc2Cl)nc2nc3c(cc2c1=O)CCCC3`, for which the AC50 was 8.91 µM (active).

Consider `CO[C@H]1COC(=O)CCC[C@@H](C)[C@H](OC)COC(=O)[C@@H](C)NC(=O)C/C=C\[C@@H]1C`, for which the activity, negative = inhibition was -24.2% [at 11.4 µM].

On to `Cc1cccc(CNc2ccnc(-c3ccc(C(=O)N(C)C)cc3)n2)c1`, for which the AC50 was 3.16 µM (active).

Consider `O=C(O)c1nn(-c2ccccc2)ccc1=O`, for which the activity, negative = inhibition is -15.6% [at 11.4 µM].

On to `Cc1cn2c(-c3ccncc3)nnc2s1`, for which the “activity, negative = inhibition” value was -17.7%.

Turning to `N#Cc1cccc(-c2ccc3ncnc(NC4CCNCC4)c3c2)c1`, the “activity, negative = inhibition” value was -28.7%.

Consider `O=C1c2ccccc2C(=O)N1CCCSc1ccccc1`, for which the activity, negative = inhibition was -16.6% [at 11.4 µM].

`CCNC(=S)NNC(=O)c1cc(C)on1`: the “activity, negative = inhibition” value is -5.44%.

Regarding `CCCNc1c(F)c(F)c2c(C)c3ccccc3nc2c1F`, the concentration at half-maximal activity (AC50) was 6.31 µM (active).

Regarding `COC(=O)[C@@H]1CC[C@H](C)[C@@H](c2ccc(C)cc2)N1C(=O)c1ccc(/C=N\O[C@@H]2O[C@H](COC(C)=O)[C@H](OC(C)=O)[C@H](OC(C)=O)[C@H]2OC(C)=O)cc1`, the activity, negative = inhibition was -14.4% [at 11.4 µM].

In the case of `N[C@H](C(=O)O)[C@H](OCc1ccccc1)C(=O)O`, the “activity, negative = inhibition” value was 7.73%.

Take `CCC(=O)c1ccc(OCC(O)CN(CCc2ccccc2)Cc2ccccc2)cc1` (centres undefined): the “activity, negative = inhibition” value is -6.18%.

For `CC(C)(N=NC(C)(C)C1=NCCN1)C1=NCCN1`, the activity, negative = inhibition was -8.65% [at 11.4 µM].

On to `Cc1cc(C)n(-c2nc3c(c(=O)[nH]c(=O)n3C)n2CC(C)C)n1`, for which the “activity, negative = inhibition” value was 31.4%.

For the compound `Cc1ccc(C(=O)NN2CCOCC2)cc1`, the “activity, negative = inhibition” value is 1.64%.

Regarding `COc1ccc(C(=O)N2CCC[C@@]3(CCN(Cc4ccc(C#N)cc4)C3)C2)cc1`, the AC50 was 10 µM (active).

On to `CCC[C@@H]1C[C@@]1(CCC)C(NC(=O)c1ccco1)c1ccc(Cl)cc1` (some centres undefined), for which the concentration at half-maximal activity (AC50) was 12.6 µM (active).

Turning to `COc1ccc(CNn2c(C)nc3ccccc3c2=O)cc1`, the AC50 is 3.98 µM (active).

On to `O=C(CSc1nnc(-c2cccc(S(=O)(=O)N3CCOCC3)c2)n1C1CCCCCC1)NCc1ccccc1`, for which the AC50 is 2.51 µM (active).

As to `NS(=O)(=O)c1ccc(NCc2nc3ccccc3[nH]2)cc1`, the activity, negative = inhibition is -19.2% [at 11.4 µM].

`Cn1c(=O)n(CCC(=O)O)c2ccccc21`: the “activity, negative = inhibition” value is -1.84%.

As to `CN(C)c1cc2c(Nc3ccc4c(cnn4Cc4ccccc4)c3)ncnc2cn1`, the AC50 was 5.01 µM (active).

With `O=C(CCN1C(=O)C2C3C=CC(C3)C2C1=O)Nc1ccc2ncccc2c1` (centres undefined), the AC50 is 2.51 µM (active).

As to `N=C1[C@@H](O)[C@]2(I)c3ccccc3N3C(=N)[C@H](O)[C@@H]4c5ccccc5N1[C@@H]4[C@@H]32`, the activity, negative = inhibition was -8.09% [at 11.4 µM].

Consider `COc1ccccc1NC(=S)NCCc1ccccc1`, for which the concentration at half-maximal activity (AC50) was 11.2 µM (active).

Regarding `COc1ccc(-c2nc(N)c3ncn([C@H]4O[C@@H](CO)[C@@H](O)[C@@H]4O)c3n2)cc1`, the activity, negative = inhibition is -0.494% [at 11.4 µM].

Regarding `Cc1sc(NC(=O)c2ccco2)c(C(c2ccncc2)N2CCOCC2)c1C` (centres undefined), the half-maximal activity concentration (AC50) is 3.16 µM (active).

`CCc1ccc(N2CC(C(=O)N/N=C/c3cccc([N+](=O)[O-])c3)CC2=O)cc1` (centres undefined): the “activity, negative = inhibition” value is -50%.

`Clc1ccccc1-c1ccc2ncnc(NCc3cccnc3)c2c1`: the half-maximal activity concentration (AC50) is 2 µM (active).

Take `CC(C)[C@@H](OCc1ccccc1)[C@H](C)/C=N\OC[C@@H](O)[C@@H]1O[C@@H]2OC(C)(C)O[C@@H]2[C@H]1O`: the activity, negative = inhibition is -28.7% [at 11.4 µM].

For `COc1ccc(NC(=O)N2CCC3(CC2)CCN(C(=O)c2ccco2)CC3)cc1`, the “activity, negative = inhibition” value is 20.5%.

As for `CCN(CC)c1cc(C)c2cc(NC(=O)CNC(C)=O)ccc2n1`, the activity, negative = inhibition was -3.72% [at 11.4 µM].

Turning to `COc1ccccc1NC(=O)C1=C(C)Nc2nnnn2C1c1cccc(Br)c1` (centres undefined), the concentration at half-maximal activity (AC50) is 2.51 µM (active).

Turning to `NC(N)=N/N=C\c1ccc(C2CCNCC2)cc1`, the activity, negative = inhibition was -4.2% [at 11.4 µM].

`NCCCc1c(-c2ccccc2)nc(N)[nH]c1=O`: the “activity, negative = inhibition” value is 1.03% [at 11.4 µM].

`O=C(Nc1ccc(F)cc1)c1ccc(-n2ccnc2)nc1`: the AC50 was 0.126 µM (active).

In the case of `CCOC(=O)c1[nH]c2cc(OC)c(OC)cc2c1NC(=O)c1ccc2c(c1)OCO2`, the concentration at half-maximal activity (AC50) is 7.94 µM (active).

Consider `Cc1cccc(OCCCCCn2ccnc2)c1`, for which the AC50 was 0.562 µM (active).

`COc1cc(Cl)c(C)cc1NC(=O)CNC(=O)Cn1cnc2ccccc2c1=O`: the “activity, negative = inhibition” value was 11.4%.
